Here are results for 15 compounds from PubChem BioAssay (EPA / NIEHS).

“And” between values parts separate entries of the source, which are not always exact repeats. Equal values may be shown once. Records with an inconclusive call do not appear. Where a structure was tested more than once in an assay, its records may differ in their call. The source made the active and inactive calls. The calls were made as follows, unless noted: active = hit-call score of the fitted dose curve at least 0.9, where 1 is the maximum; inactive = score below 0.9.

One may read the AC50 as the midpoint of the concentration-response curve, whichever way the signal moves.

Read-out in experiment [1]: E-selectin (Homo sapiens) (UniProt P16581)
As to the kind of experiment: BSK_SAg_Eselectin: BioMAP Diversity Plus: SAg Assay for Eselectin Biomarker Activity (AID 2283091). The note with it: primary human HUVEC with PBMC; actives raise or lower the signal. The procedure, abridged: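 Cell-surface E-selectin is read by ELISA at 24 h in the SAg co-culture of HUVEC and PBMC. Curves are fitted in both directions relative to DMSO. Parallel SRB total-protein staining tracks overt toxicity.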

Experiment [2] in a line: BSK_SAg_PBMCCytotoxicity: PBMC Cytotoxicity Assessment in the BioMAP Diversity Plus: SAg Assay (AID 2283093).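 Also: PBMC viability measured as Alamar Blue reduction fluorescence at 546/580 nm; fitted both ways against DMSO so a hit may be loss or gain of signal.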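 As to AC50: PBMC superantigen activated with SEB plus TSST-1 one hour after compound addition.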 The note with it: primary human HUVEC with PBMC. In outline:
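Human umbilical vein endothelial cells co-cultured with PBMC; PBMC (75,000/well) pre-treated with compound 1 h, then activated with SEB and TSST-1 (20 ng/mL final each) for 90 h. Alamar Blue added 6 h, fluorescence 546/580 nm; bidirectional fit versus DMSO.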

Read-out in experiment [3]: Interleukin-8 (IL8), CXCL8 (gene 3576)
As to the kind of experiment: BSK_SAg_IL8: BioMAP Diversity Plus: SAg Assay for Interleukin-8 (IL8) Biomarker Activity (AID 2283094). The conditions noted are these: primary human HUVEC with PBMC; actives raise or lower the signal. The procedure, abridged:
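Human umbilical vein endothelial cells co-cultured with peripheral blood mononuclear cells; IL-8 measured by ELISA 24 h after chemical dosing. Bidirectional concentration-response fitting used DMSO as negative control and activity baseline.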

A short description of experiment [4]: BSK_SAg_Proliferation: Cell Proliferation Assessment in the BioMAP Diversity Plus: SAg Assay (AID 2283095).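 Also: relative cell number as total protein by SRB absorbance in sub-confluent culture.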 The conditions noted are these: primary human HUVEC with PBMC. In outline: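 Human umbilical vein endothelial cells co-cultured with peripheral blood mononuclear cells; total protein measured by sulforhodamine B staining (0.1% SRB after 10% TCA fixation), absorbance at 560 nm, at 96 h. Bidirectional fit against DMSO baseline.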

A short description of experiment [5]: BSK_SAg_SRB: Viability Assessment in the BioMAP Diversity Plus: SAg Assay (AID 2283096).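 Also: cells read one day after compound addition; hits may be either gain or loss of signal compared with DMSO.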 The note with it: primary human HUVEC with PBMC. The procedure, abridged: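 Endothelial/PBMC primary human co-culture; compound 24 h; fix 10% TCA, stain 0.1% SRB, A560; protein content as cytotoxicity proxy; bidirectional curve fit, DMSO = baseline.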
Read-out in experiment [6]: Monokine induced gamma interferon (MIG), CXCL9 (gene 4283)
Description: BSK_SAg_MIG: BioMAP Diversity Plus: SAg Assay for Monokine induced gamma interferon (MIG) Biomarker Activity (AID 2283092). The note with it: primary human HUVEC with PBMC; actives raise or lower the signal. The procedure, abridged:
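Endothelial cells and PBMC were co-cultured, exposed to test chemicals, and sampled 24 h later. MIG was measured by ELISA, and responses were fitted in both directions relative to DMSO.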

Experiment [7] deals with human CYP4F12, CYP4F12 (gene 66002) (UniProt Q9HCS2). As to the kind of experiment: NVS_ADME_hCYP4F12: NovaScreen (NVS) CYP450-related Enzyme Activity (ADME) Assay for human CYP4F12 (AID 2283111; active = hit-call score of the fitted dose curve at least 0.9, where 1 is the maximum). In outline: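 Cell-free fluorescence assay of recombinant human CYP4F12 activity on a specific substrate, read 0.5 h after dosing. Primary screen in duplicate at 10 uM, then concentration series for actives; loss of signal fitted against acetonitrile negative control.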

In experiment [8] the target is human CYP2A6, CYP2A6 (gene 1548) (UniProt P11509). As to the kind of experiment: NVS_ADME_hCYP2A6: NovaScreen (NVS) CYP450-related Enzyme Activity (ADME) Assay for human CYP2A6 (AID 2283099; active = hit-call score of the fitted dose curve at least 0.9, where 1 is the maximum). In outline:
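Compounds screened at 10 uM (duplicate) and, if active, titrated to a 20 uM top concentration against insect-cell-expressed CYP2A6. Loss of fluorescent product signal after 0.5 h, relative to acetonitrile baseline, indicates inhibition.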

For experiment [9], the target named is Cytochrome P450 3A4 (Homo sapiens) (UniProt P08684). As to the kind of experiment: NVS_ADME_hCYP3A4: NovaScreen (NVS) CYP450-related Enzyme Activity (ADME) Assay for human CYP3A4 (AID 2283110; active = hit-call score of the fitted dose curve at least 0.9, where 1 is the maximum). The procedure, abridged:
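Cell-free assay using insect-cell-expressed human CYP3A4 with a fluorogenic substrate; fluorescence intensity was read 0.33 hour after dosing. Loss of signal relative to acetonitrile vehicle indicated inhibition. Primary single-concentration screen at 10 uM, in duplicate, then concentration series.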

The target of experiment [10] is human CYP2B6, CYP2B6 (gene 1555) (UniProt P20813). Description: NVS_ADME_hCYP2B6: NovaScreen (NVS) CYP450-related Enzyme Activity (ADME) Assay for human CYP2B6 (AID 2283101; active = hit-call score of the fitted dose curve at least 0.9, where 1 is the maximum). The procedure, abridged: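 Cell-free recombinant enzyme assay with a fluorogenic substrate; fluorescence intensity read 1 hour after dosing. Loss of signal relative to acetonitrile negative control indicates inhibition. Primary screen run in duplicate at 10 uM, actives then tested in concentration series.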

Experiment [11] addresses human CYP19A1, CYP19A1 (gene 1588) (UniProt P11511). As to the kind of experiment: NVS_ADME_hCYP19A1: NovaScreen (NVS) CYP450-related Enzyme Activity (ADME) Assay for human CYP19A1 (AID 2283098; active = hit-call score of the fitted dose curve at least 0.9, where 1 is the maximum;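 as to AC50: potency for inhibitors seen as loss of fluorescent enzyme signal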). In outline:
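Cell-free enzyme assay with recombinant protein and a specific fluorogenic substrate, read by fluorescence intensity 0.5 h after dosing. Primary screen ran in duplicate at 10 uM; actives were retested in concentration series. Loss of signal versus acetonitrile baseline.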

Experiment [12] deals with Cytochrome P450 2C19 (Homo sapiens) (UniProt P33261). As to the kind of experiment: NVS_ADME_hCYP2C19: NovaScreen (NVS) CYP450-related Enzyme Activity (ADME) Assay for human CYP2C19 (AID 2283113; active = hit-call score of the fitted dose curve at least 0.9, where 1 is the maximum;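 also: potency for inhibition seen as loss of fluorescent signal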). In outline:
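Compounds first screened in duplicate at 10 uM, then confirmed in concentration series. Insect-cell-expressed human CYP2C19 turned over a fluorogenic substrate, and fluorescence was read after 1 h. Inhibition taken as signal loss relative to acetonitrile.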

Experiment [13] concerns the target rat CYP2A2, Cyp2a2 (gene 24895) (UniProt P15149). Description: NVS_ADME_rCYP2A2: NovaScreen (NVS) CYP450-related Enzyme Activity (ADME) Assay for rat CYP2A2 (AID 2283116; active = hit-call score of the fitted dose curve at least 0.9, where 1 is the maximum). In outline:
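Cell-free recombinant rat CYP2A2 activity with fluorogenic substrate, fluorescence read 0.2 h after dosing. Chemicals screened at 10 uM in duplicate, hits then run in concentration-response up to 20 uM; signal loss versus acetonitrile baseline.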

Experiment [14] concerns the target human CYP1A2, CYP1A2 (gene 1544) (UniProt P05177). Description: NVS_ADME_hCYP1A2: NovaScreen (NVS) CYP450-related Enzyme Activity (ADME) Assay for human CYP1A2 (AID 2283102; active = hit-call score of the fitted dose curve at least 0.9, where 1 is the maximum;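 also: potency for inhibition since loss of fluorescence marks reduced CYP1A2 activity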). In outline: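 Enzyme activity of insect-cell-expressed human CYP1A2 measured by fluorescence 0.5 h after compound addition, relative to acetonitrile. Compounds first tested in duplicate at 10 uM, actives followed up in concentration series.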

For experiment [15], the target named is human CYP2D6, CYP2D6 (gene 1565) (UniProt P10635). As to the kind of experiment: NVS_ADME_hCYP2D6: NovaScreen (NVS) CYP450-related Enzyme Activity (ADME) Assay for human CYP2D6 (AID 2283107; active = hit-call score of the fitted dose curve at least 0.9, where 1 is the maximum). In outline: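 Fluorescence readout of recombinant CYP2D6 (insect-cell derived) activity after 1 h incubation with test chemical. Acetonitrile served as baseline, loss-of-signal direction. Single-concentration duplicate screening at 10 uM preceded concentration-response retesting.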

Experiment [16] addresses human CYP2C9, CYP2C9 (gene 1559) (UniProt P11712). Description: NVS_ADME_hCYP2C9: NovaScreen (NVS) CYP450-related Enzyme Activity (ADME) Assay for human CYP2C9 (AID 2283108; active = hit-call score of the fitted dose curve at least 0.9, where 1 is the maximum). In outline: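 Cell-free assay of recombinant human CYP2C9 produced in Sf9 cells, with enzyme activity read by fluorescence intensity 0.75 h after compound addition. Loss of signal versus an acetonitrile negative control indicates inhibition. Primary screen used 10 uM in duplicate; actives were retested in concentration series.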

Sequence of E-selectin (Homo sapiens) (P16581 whole entry, looked up): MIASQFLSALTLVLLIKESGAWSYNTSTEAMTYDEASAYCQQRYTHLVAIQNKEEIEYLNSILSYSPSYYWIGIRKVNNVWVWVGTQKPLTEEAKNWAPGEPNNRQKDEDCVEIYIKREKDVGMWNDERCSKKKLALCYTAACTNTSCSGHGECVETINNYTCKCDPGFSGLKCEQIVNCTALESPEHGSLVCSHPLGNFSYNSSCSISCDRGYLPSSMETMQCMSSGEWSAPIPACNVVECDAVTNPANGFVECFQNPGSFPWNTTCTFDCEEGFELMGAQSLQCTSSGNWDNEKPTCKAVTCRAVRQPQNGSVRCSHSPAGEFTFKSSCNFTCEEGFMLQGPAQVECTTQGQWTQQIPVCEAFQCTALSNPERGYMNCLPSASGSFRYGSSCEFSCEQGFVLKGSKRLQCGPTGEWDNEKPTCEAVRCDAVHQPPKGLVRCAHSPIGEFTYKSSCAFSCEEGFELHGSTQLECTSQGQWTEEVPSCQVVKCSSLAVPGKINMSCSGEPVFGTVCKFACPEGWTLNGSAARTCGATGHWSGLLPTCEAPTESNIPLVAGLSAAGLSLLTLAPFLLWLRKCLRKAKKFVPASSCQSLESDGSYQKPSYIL
Sequence of human CYP19A1, CYP19A1 (gene 1588) (P11511 whole entry, looked up): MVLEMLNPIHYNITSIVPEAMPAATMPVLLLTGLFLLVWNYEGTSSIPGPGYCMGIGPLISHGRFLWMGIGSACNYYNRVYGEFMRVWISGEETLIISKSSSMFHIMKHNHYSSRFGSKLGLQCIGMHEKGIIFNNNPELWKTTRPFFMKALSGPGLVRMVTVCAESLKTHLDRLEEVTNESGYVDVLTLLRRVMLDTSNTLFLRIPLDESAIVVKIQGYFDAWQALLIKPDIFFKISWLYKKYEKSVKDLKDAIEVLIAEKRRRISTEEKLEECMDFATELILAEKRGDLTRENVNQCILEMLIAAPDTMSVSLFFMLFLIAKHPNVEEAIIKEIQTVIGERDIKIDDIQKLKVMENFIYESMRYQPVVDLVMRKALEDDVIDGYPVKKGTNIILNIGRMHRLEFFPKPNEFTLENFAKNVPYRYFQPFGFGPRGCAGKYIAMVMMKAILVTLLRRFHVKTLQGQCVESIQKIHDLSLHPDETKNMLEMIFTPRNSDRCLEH
Sequence of human CYP2A6, CYP2A6 (gene 1548) (P11509 whole entry, looked up): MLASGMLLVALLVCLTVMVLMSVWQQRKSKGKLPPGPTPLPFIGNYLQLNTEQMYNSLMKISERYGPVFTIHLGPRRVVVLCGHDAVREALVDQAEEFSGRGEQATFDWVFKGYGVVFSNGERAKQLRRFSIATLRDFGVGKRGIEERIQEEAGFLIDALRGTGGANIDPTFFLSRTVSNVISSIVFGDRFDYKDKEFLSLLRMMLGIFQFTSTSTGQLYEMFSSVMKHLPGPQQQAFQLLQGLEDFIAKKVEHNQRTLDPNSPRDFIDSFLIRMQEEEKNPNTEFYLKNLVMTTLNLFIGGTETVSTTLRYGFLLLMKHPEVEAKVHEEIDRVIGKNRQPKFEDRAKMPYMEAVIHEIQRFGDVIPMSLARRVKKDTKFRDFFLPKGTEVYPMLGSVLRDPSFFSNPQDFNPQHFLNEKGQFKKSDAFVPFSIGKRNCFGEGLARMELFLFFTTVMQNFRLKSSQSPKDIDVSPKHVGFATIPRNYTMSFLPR
Sequence of Cytochrome P450 3A4 (Homo sapiens) (P08684 whole entry, looked up): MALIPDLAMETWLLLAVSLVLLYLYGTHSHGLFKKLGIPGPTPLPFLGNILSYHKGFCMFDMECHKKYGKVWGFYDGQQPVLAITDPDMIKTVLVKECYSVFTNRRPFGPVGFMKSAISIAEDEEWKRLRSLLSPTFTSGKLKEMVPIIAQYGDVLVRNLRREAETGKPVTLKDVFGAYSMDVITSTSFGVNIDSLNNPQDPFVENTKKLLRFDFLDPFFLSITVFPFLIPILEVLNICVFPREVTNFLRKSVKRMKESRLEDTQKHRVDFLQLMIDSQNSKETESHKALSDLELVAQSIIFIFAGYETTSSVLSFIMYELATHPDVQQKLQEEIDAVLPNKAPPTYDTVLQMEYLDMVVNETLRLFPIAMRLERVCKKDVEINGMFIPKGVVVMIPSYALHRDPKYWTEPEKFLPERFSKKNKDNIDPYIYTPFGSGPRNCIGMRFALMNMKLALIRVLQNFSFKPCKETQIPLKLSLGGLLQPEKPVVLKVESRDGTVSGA
Sequence of human CYP4F12, CYP4F12 (gene 66002) (Q9HCS2 whole entry, looked up): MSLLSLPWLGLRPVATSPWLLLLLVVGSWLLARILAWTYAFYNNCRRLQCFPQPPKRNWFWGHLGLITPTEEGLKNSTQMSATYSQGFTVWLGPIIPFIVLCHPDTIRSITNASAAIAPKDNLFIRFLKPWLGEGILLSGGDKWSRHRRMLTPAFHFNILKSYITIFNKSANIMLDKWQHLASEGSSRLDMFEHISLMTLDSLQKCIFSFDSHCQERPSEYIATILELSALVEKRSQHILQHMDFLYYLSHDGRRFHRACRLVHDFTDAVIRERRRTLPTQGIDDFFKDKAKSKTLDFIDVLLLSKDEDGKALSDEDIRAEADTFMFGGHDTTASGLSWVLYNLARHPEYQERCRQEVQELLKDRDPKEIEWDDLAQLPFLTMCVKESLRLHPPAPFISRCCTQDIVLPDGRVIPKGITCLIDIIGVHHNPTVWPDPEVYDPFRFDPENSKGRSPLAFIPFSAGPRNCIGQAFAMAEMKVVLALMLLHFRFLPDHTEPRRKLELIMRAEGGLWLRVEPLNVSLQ
Sequence of rat CYP2A2, Cyp2a2 (gene 24895) (P15149 whole entry, looked up): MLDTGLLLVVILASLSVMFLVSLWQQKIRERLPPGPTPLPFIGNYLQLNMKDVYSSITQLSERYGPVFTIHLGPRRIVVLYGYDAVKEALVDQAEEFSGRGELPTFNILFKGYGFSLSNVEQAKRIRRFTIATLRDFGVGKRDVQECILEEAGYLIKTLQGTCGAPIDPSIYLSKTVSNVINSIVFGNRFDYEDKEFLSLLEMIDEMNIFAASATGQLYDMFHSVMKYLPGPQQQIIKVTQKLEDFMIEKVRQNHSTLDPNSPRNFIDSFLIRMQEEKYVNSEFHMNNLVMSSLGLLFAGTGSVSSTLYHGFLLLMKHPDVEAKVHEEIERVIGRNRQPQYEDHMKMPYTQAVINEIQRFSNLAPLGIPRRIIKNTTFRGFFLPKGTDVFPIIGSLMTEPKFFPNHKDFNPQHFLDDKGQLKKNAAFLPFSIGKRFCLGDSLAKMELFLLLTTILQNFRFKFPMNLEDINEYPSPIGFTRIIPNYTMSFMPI
Sequence of human CYP2C9, CYP2C9 (gene 1559) (P11712 whole entry, looked up): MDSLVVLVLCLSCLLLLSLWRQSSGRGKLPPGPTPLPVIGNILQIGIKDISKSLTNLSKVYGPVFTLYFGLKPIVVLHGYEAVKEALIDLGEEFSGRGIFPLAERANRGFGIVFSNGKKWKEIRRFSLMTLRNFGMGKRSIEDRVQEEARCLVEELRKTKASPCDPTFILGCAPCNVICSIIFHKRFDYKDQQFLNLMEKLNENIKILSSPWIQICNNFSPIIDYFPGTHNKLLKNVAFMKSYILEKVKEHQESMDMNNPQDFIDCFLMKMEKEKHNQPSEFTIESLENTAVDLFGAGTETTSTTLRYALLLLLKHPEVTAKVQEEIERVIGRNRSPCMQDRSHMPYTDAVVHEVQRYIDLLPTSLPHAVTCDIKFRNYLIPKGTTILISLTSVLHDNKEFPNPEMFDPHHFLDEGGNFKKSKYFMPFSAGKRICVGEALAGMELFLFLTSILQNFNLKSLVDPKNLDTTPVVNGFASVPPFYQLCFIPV
Sequence of human CYP2B6, CYP2B6 (gene 1555) (P20813 whole entry, looked up): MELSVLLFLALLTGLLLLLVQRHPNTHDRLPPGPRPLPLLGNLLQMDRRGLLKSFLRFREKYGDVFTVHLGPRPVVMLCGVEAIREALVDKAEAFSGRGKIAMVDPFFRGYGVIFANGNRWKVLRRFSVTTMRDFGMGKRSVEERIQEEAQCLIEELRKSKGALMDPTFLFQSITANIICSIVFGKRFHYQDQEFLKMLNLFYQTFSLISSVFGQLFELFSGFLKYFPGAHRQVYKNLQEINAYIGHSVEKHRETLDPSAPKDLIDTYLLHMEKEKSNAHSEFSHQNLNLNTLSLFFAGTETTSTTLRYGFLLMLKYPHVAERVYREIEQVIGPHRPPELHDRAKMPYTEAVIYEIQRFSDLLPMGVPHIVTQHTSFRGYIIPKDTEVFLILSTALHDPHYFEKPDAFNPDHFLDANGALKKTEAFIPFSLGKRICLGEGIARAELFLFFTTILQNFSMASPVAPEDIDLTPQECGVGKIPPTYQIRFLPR
Sequence of human CYP1A2, CYP1A2 (gene 1544) (P05177 whole entry, looked up): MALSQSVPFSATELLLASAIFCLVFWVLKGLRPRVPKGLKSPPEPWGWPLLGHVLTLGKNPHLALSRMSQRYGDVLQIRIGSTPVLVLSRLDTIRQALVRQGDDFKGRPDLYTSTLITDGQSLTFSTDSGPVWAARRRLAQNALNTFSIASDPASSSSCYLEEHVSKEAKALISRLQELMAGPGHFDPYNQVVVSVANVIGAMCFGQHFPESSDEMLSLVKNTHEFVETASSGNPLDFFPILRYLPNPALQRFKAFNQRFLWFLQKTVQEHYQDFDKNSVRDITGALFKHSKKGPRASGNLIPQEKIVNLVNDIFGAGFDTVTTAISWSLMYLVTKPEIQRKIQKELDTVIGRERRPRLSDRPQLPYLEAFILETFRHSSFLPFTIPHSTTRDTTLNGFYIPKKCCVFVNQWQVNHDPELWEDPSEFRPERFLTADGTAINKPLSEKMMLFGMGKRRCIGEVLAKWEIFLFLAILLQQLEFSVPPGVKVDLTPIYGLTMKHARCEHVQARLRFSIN

`C=CC(N)=O`: the result in [1], in [2], in [3], in experiment [4] and in [5] was inactive.
Consider `Cc1ccc(O)c(C)c1`, for which the result in experiment [1], in experiment [6], in [2], in experiment [3], in [4] and in [5] was inactive. In [7], the result was inactive.
Turning to `CCOCCOC(C)=O`, the result in [1], in [2], in experiment [3], in experiment [4] and in experiment [5] was inactive.
As to `Clc1ccc(Cl)cc1`, the outcome in experiment [1], in experiment [6], in [3], in experiment [4] and in experiment [5] was inactive.
Turning to `Clc1ccc(C(Cl)(Cl)Cl)cc1`, the result in experiment [1], in experiment [6], in [2], in experiment [3], in experiment [4] and in experiment [5] was inactive.
For `Cc1cc2c3c(c1)C(c1ccccc1)=N[C@@H](NC(=O)c1ccncc1)C(=O)N3CC2`, the AC50 in experiment [1] is 4 µM (active); in experiment [3], 6.46 µM (active). Further, the result in experiment [6], in experiment [4], in experiment [5], in experiment [8] and in [9] was inactive.
Consider `Oc1c(Cl)c(Cl)c(Cl)c(Cl)c1Cl`, for which the AC50 in [1] was 27.3 µM (active); in experiment [6], 34.8 µM (active); in [4], 15.8 µM (active) and 26.9 µM (active); in [5], 14.6 µM (active) and 21.8 µM (active). For the same compound, the outcome in experiment [1], in [6], in experiment [3], in [8] and in [10] was inactive.
Regarding `Sc1ccccc1`, the result in experiment [1], in experiment [6], in experiment [3], in [4] and in experiment [5] was inactive.
In the case of `C[C@]12CCC(=O)C=C1CC[C@@H]1[C@@H]2CC[C@]2(C)C(=O)CC[C@@H]12`, the result in experiment [1], in [6], in [3] and in [4] was inactive. For the same compound, the AC50 in experiment [5] is 20 µM (active); in experiment [11], 5.03 µM (active) and 5.63 µM (active) and 1.44 µM (active); in experiment [12] it was 10 µM (active) and 6.19 µM (active) and 5.77 µM (active); in experiment [13], 1.52 µM (active).
With `Nn1cnnc1`, the outcome in experiment [1], in experiment [6], in [3], in experiment [4] and in experiment [5] was inactive.
On to `CCC(=O)O[C@H]1CC[C@H]2[C@@H]3CCC4=CC(=O)CC[C@]4(C)[C@H]3CC[C@]12C`, for which the AC50 in experiment [1] was 34.2 µM (active); in experiment [2], 37.9 µM (active); in experiment [3], 29.8 µM (active); in [4], 33.3 µM (active); in experiment [5], 29.4 µM (active).
Turning to `CCCCCCCCCC[N+](C)(C)CCCCCCCCCC`, the AC50 in experiment [1] was 2.19 µM (active); in experiment [6], 3.59 µM (active); in experiment [2], 1.77 µM (active); in [3], 7.36 µM (active); in [4] it was 0.148 µM (active); in experiment [5], 5.35 µM (active). Moreover, the AC50 in experiment [14] is 14.3 µM (active); in experiment [15], 1.38 µM (active); in experiment [9] it was 9.61 µM (active); in experiment [12], 6.37 µM (active).
Regarding `CCCN(CCC)N=O`, the result in experiment [1], in experiment [6], in experiment [3], in experiment [4], in experiment [5] and in experiment [11] was inactive.
On to `O=C(O)C(F)(F)C(F)(F)C(F)(F)C(F)(F)C(F)(F)C(F)(F)C(F)(F)C(F)(F)F`, for which the result in experiment [1], in experiment [2], in experiment [3], in experiment [4] and in experiment [5] was inactive. The concentration at half-maximal activity (AC50) in [3] was 44.1 µM (active) and 55.1 µM (active); in [4], 55.2 µM (active); in experiment [5] it was 51 µM (active) and 55 µM (active); in experiment [16], 0.643 µM (active).
For the compound `CCCCCCCCCc1ccc(O)cc1`, the AC50 is 20 µM (active) in [1]; 33.7 µM (active) in [6]; 20.2 µM (active) in experiment [3]; 14.3 µM (active) in experiment [4]; 23.8 µM (active) in experiment [5].
